SMILES strings stand for the structures. The whole screen tested about 11,000 compounds, of which about 310 (2.8%) were called active. Rule as the data show it: active = activity change below about -85%; inactive = the rest. The full list was thinned out, with actives kept by preference.

In this assay the test system is intestinal alkaline phosphatase [Mus musculus]. The assay is described as follows: activators of mouse IAP, confirmation, biochemical, luminescence, single concentration (AID 434970). The note with it: purified mouse IAP, CDP-Star luminescence, 30 min, at 10 µM; activation factor: measured here: IAP activation factor, stronger effect = higher value; activity change, negative = activation: stronger effect = lower value.
On to `O=C(NCC1CC1)C1CCCN(S(=O)(=O)c2ccc(-n3cnnn3)cc2)C1` (stereo unspecified), for which the activation factor was 1.01 and the activity change, negative = activation was -0.9% (inactive).

For `COc1ccc(NC(=O)C2CCN(c3nc(C)cc(C)n3)CC2)cc1`, the activation factor was found to be 0.96 and the activity change, negative = activation is 4.05% (inactive).

As for `FC(F)(F)c1ccc(NC(=S)NC2CCCCC2)cc1`, the activation factor is 1.25 and the activity change, negative = activation is -24.9% (inactive).

Turning to `COc1ccc(C(c2nnnn2Cc2cccs2)N2CCN(c3ccc(F)cc3)CC2)cc1OC` (stereo unspecified), the activation factor was found to be 0.985 and the activity change, negative = activation is 1.5% (inactive).

As to `O=C(C[C@H]1C[C@H](C(=O)N2CCCCC2)[C@@]2(CCc3ccccc3)c3[nH]c4ccc(Cl)cc4c3CCN2C1=O)NCc1cccc(C(F)(F)F)c1`, the activation factor is 1.15 and the activity change, negative = activation is -15% (inactive).

As to `O=S(=O)(c1ccc(F)cc1)N1CCN(CC(O)COCc2cccs2)CC1` (stereo unspecified), the activation factor stood at 0.928 and the activity change, negative = activation was 7.2% (inactive).

In the case of `COc1ccc2c(C)c(C(=O)O)oc2c1`, the activation factor was determined as 0.933 and the activity change, negative = activation was 6.65% (inactive).

`COc1ccc(C2CC(c3ccc(C(F)(F)F)cc3)=NN2c2ccc(S(N)(=O)=O)cc2)cc1` (stereo unspecified): the activation factor was determined as 1.37 and the activity change, negative = activation was -36.7% (inactive).

On to `N#Cc1ccc(NC(=O)Nc2ccc(Cl)cc2)cc1`, for which the activation factor was 1.73 and the activity change, negative = activation is -72.5% (inactive).

For the compound `Cc1ccc(NC(=O)C2C(c3ccccc3)C2(Cl)Cl)c(C)c1` (stereo unspecified), the activation factor was 1.59 and the activity change, negative = activation is -59.4% (inactive).

`C/C(CC(=O)Nc1cccc(Cl)c1)=N\NC(=O)Cc1ccc(Cl)cc1`: the activation factor amounted to 1.02 and the activity change, negative = activation was -2.2% (inactive).

In the case of `COc1ccc(CNC(=S)Nc2ccc(F)c(Cl)c2)cc1OC`, the activation factor is 1.56 and the activity change, negative = activation was -56.2% (inactive).

Consider `COc1ccccc1NS(=O)(=O)c1cccc(NC(=O)Nc2ccc(Cl)cc2)c1`, for which the activation factor was 1.92 and the activity change, negative = activation is -92.2% (active).

For `Cc1ccc(NC(=O)C2CC(=O)n3c(nc4ccccc43)N2)cc1C` (stereo unspecified), the activation factor turned out to be 2.2 and the activity change, negative = activation was -120% (active).

For `CCc1ccc(NC(=O)Nc2cccc(OC)c2)cc1`, the activation factor was found to be 1.62 and the activity change, negative = activation is -62.5% (inactive).

In the case of `COc1cccc(-c2cc(C(F)(F)F)n3ncc(C(=O)NCC4CCCO4)c3n2)c1` (stereo unspecified), the activation factor turned out to be 1.05 and the activity change, negative = activation is -4.65% (inactive).

Take `OC[C@@H]1CC[C@@H](Cc2ccc(-c3ccccc3)cc2)O1`: the activation factor is 1.07 and the activity change, negative = activation is -7.05% (inactive).

In the case of `CN1CCN(C(=O)c2ccc3c(c2)OCCO3)CC1`, the activation factor stood at 0.959 and the activity change, negative = activation is 4.15% (inactive).

With `CCc1ccc(C(C)NC(=S)NCc2ccc(F)cc2)cc1` (stereo unspecified), the activation factor is 1.11 and the activity change, negative = activation was -10.5% (inactive).

On to `O=C(CN1CCCCCC1)Nc1ccccc1F`, for which the activation factor was 0.954 and the activity change, negative = activation was 4.6% (inactive).

For `Oc1ccccc1C1=NOC(O)(C(F)F)C1` (stereo unspecified), the activation factor was 0.928 and the activity change, negative = activation was 7.2% (inactive).

On to `COc1cc(-c2nnc(COC(=O)CSc3cc(C)c4ccccc4n3)o2)cc(OC)c1OC`, for which the activation factor was found to be 0.99 and the activity change, negative = activation is 0.95% (inactive).

As to `Cc1ccc(-c2cc(-c3ccccc3)c3c(N)c(S(C)(=O)=O)sc3n2)cc1`, the activation factor came to 0.966 and the activity change, negative = activation is 3.45% (inactive).

On to `COCCC(=O)N(Cc1ccc2c(c1)OCO2)C(C(=O)NC1CCCCC1)c1ccncc1` (stereo unspecified), for which the activation factor is 0.912 and the activity change, negative = activation is 8.8% (inactive).

On to `Cc1ccc(NC(=O)Nc2cc(S(=O)(=O)N(C)C)ccc2C)cc1`, for which the activation factor is 1.84 and the activity change, negative = activation is -83.7% (inactive).

Turning to `O=C(Nc1ccc(Br)c(Cl)c1)C1CC1`, the activation factor was 1.01 and the activity change, negative = activation was -1.05% (inactive).

As for `S=C(NCCc1ccc(Cl)cc1)Nc1ccc(Cl)cc1Cl`, the activation factor was found to be 1.36 and the activity change, negative = activation is -36.1% (inactive).

`COc1ccc(Cc2nn[nH]n2)cc1`: the activation factor is 1.18 and the activity change, negative = activation is -17.9% (inactive).

For `Cc1cc(NC(=O)Nc2ccc(Cl)c(Cl)c2)n(-c2ccccc2)n1`, the activation factor is 2.79 and the activity change, negative = activation was -179% (active).

Regarding `CC(NC(=O)CCSc1nc(-c2ccco2)cc(C(F)(F)F)n1)c1ccccc1` (stereo unspecified), the activation factor worked out at 0.94 and the activity change, negative = activation was 6% (inactive).

For `COc1ccc(CNC(=O)NCc2ccc(OC)c(OC)c2)cc1OC`, the activation factor was 1.09 and the activity change, negative = activation is -9% (inactive).

Regarding `CC(O)[C@H](NC(=O)C1(c2ccccc2)CCN(C(=O)OC(C)(C)C)CC1)C(=O)O` (stereo partly specified), the activation factor was 1.15 and the activity change, negative = activation is -15.3% (inactive).

For the compound `Fc1ccc2[nH]c3c(NCc4ccccc4)ncnc3c2c1`, the activation factor came out at 2.25 and the activity change, negative = activation was -125% (active).

On to `Cc1cc(NC(=O)C2CCN(S(=O)(=O)c3cnc[nH]3)CC2)ccc1Br`, for which the activation factor turned out to be 0.935 and the activity change, negative = activation is 6.5% (inactive).

Regarding `C#CCOCCOCCOCCNc1nc(N2CCN(C(=O)[C@H](Cc3cc4ccccc4[nH]3)n3cc([C@@H](N)C(C)CC)nn3)CC2)nc(N2CCN(C(=O)[C@H](Cc3cc4ccccc4[nH]3)n3cc([C@@H](N)Cc4ccc(O)cc4)nn3)CC2)n1` (stereo partly specified), the activation factor is 1.43 and the activity change, negative = activation was -42.8% (inactive).

Take `Cc1cc(C)c2c(n1)sc1c(=O)[nH]c(SCc3ccccc3)nc12`: the activation factor is 0.801 and the activity change, negative = activation is 19.9% (inactive).

As to `CCOc1ccc(-n2cc(C(=O)Nc3ccc(Cl)cn3)c3cc(OC)c(OC)cc3c2=O)cc1`, the activation factor came to 0.946 and the activity change, negative = activation is 5.4% (inactive).

`Cc1ccc(C)c(CN2CCC(CNC(=O)Nc3ccc(C)c(C)c3)CC2)c1`: the activation factor is 2.21 and the activity change, negative = activation was -121% (active).

`COc1ccc(S(=O)(=O)Nc2ccccc2)cc1OC`: the activation factor worked out at 0.947 and the activity change, negative = activation is 5.35% (inactive).

For `COc1ccc(CCNC(=O)CC2COc3ccccc3O2)cc1OC` (stereo unspecified), the activation factor amounted to 1.06 and the activity change, negative = activation is -5.55% (inactive).

As for `O=C(Nc1ccccc1)Nc1csc2ccccc12`, the activation factor turned out to be 2.08 and the activity change, negative = activation was -108% (active).

In the case of `CCN(CC)C(=O)[C@H]1CC(CC(=O)NCCC2=CCCCC2)C(=O)N2CCc3c([nH]c4ccc(OC)cc34)[C@]12C` (stereo partly specified), the activation factor is 1.07 and the activity change, negative = activation is -7.45% (inactive).

As for `O=C(O)c1ccccc1NC(=S)NC(NC(=O)c1ccccc1[N+](=O)[O-])C(Cl)(Cl)Cl` (stereo unspecified), the activation factor is 0.83 and the activity change, negative = activation was 17% (inactive).

As for `COc1ccc(C2=NOC(Cn3nc(-c4ccccc4)cc3C(=O)NCc3cccc(C(F)(F)F)c3)C2)cc1` (stereo unspecified), the activation factor was 1.83 and the activity change, negative = activation was -83.5% (inactive).

For the compound `C[C@H](CO)N1C[C@H](C)[C@@H](CN(C)C(=O)Nc2ccccc2)Oc2ccc(NC(=O)NC3CCCCC3)cc2C1=O`, the activation factor amounted to 1.47 and the activity change, negative = activation is -46.7% (inactive).

As for `O=C(O)CCSc1nc(C(F)(F)F)cc(=O)n1-c1ccccc1`, the activation factor is 1.01 and the activity change, negative = activation is -1% (inactive).

On to `CCOC(=O)N1CCN(S(=O)(=O)c2ccc3c(c2)SCC(=O)N3)CC1`, for which the activation factor amounted to 1.06 and the activity change, negative = activation is -6.25% (inactive).

With `O=C(Nc1cccc(Cl)c1)Nc1nnc(-c2ccccc2)o1`, the activation factor is 1.02 and the activity change, negative = activation was -2.05% (inactive).

Regarding `CSc1ccccc1NC(=O)Nc1cccc(Cl)c1`, the activation factor was 1.48 and the activity change, negative = activation is -48.5% (inactive).

As to `Cc1cccc(NC(=O)NC(C)CCc2ccccc2)c1` (stereo unspecified), the activation factor was found to be 2.83 and the activity change, negative = activation is -183% (active).

With `C#CCOCCOCCOCCNc1nc(N2CCOCC2)nc(N2CCN(C(=O)CCCCCCCCCCNC(=O)[C@H]([C@@H](C)CC)n3cc(CCCCN=C(N)N)nn3)CC2)n1`, the activation factor was determined as 2.37 and the activity change, negative = activation was -137% (active).

With `CCC(NC(=O)Nc1cc(OC)c(OC)c(OC)c1)(C(F)(F)F)C(F)(F)F`, the activation factor came to 1.8 and the activity change, negative = activation was -80.2% (inactive).

For the compound `COc1cc2c(cc1NC(=O)Nc1ccc(C)cc1)oc1ccccc12`, the activation factor amounted to 1.18 and the activity change, negative = activation is -18.4% (inactive).
